Results on 5 molecules are retold here after PubChem BioAssay.

Inconclusive results are not listed. Activity calls are given as the source filed them.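 How the source made its calls, unless noted: active means efflux inhibition above 0.42, the validation set average plus 4 SD; inconclusive means no clear call, values can overlap the other calls; inactive means the rest.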

The nature of assay [1]: yeast TOR pathway RPL19A-GFP modulators, primary screen, cell-based, S. cerevisiae, multiplex flow cytometry (AID 1862; in the data active means percent of DMSO control GFP below about 86%;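 further: lower values mimic rapamycin by blocking the RPL19A rise seen in DMSO cells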). To be noted: S. cerevisiae RPL19A-GFP strain, flow cytometry fluorescence, 3 h; at 10 µM; stronger effect = lower value.
The nature of assay [2]: modulators of CIT2-GFP expression in yeast, primary screen, S. cerevisiae, GFP fusion, multiplex flow cytometry (AID 1870;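 active means percent response above a set limit, the screen-wide mean plus 3 SD, cut at about 130% in these data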;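 further: barcoded CIT2-GFP strain pooled with four other GFP strains with rapamycin as positive control; median GFP fluorescence per well over plate mean of DMSO wells so 100% = DMSO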). Conditions: 3 h, at 10 µM, stronger effect = higher value.
Assay [3] in a line: modulators of LAP4-GFP expression in yeast, primary screen, S. cerevisiae, multiplex flow cytometry (AID 1873;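 active means GFP signal, as percent of the solvent control, above the screen mean plus 3 SD, about 149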). Conditions: 3 h, at 10 µM, stronger effect = higher value.
Assay [4] in a line: modulators of AGP1-GFP expression in yeast TOR pathway, primary screen, cell-based, multiplex flow cytometry, S. cerevisiae (AID 1887;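 active means GFP signal above the screen-wide mean plus 3 SD, that is over about 124.5% of the solvent control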;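 further: AGP1-GFP fusion strain of S. cerevisiae within a five-strain barcoded multiplex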). Conditions: 3 h, at 10 µM, stronger effect = higher value.
Assay [5] can be described thus: inhibitors of CD8+ T cell-vesicle binding, pilot screen, LFA-1/ICAM-1 modulator project, MLPCN validation set, flow cytometry (AID 2523;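 active means response below a set limit, under 55% cells CD8-positive and vesicle-bound, and CD8 cells' 90th-percentile brightness under 279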;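 on vesicle binding response: mean PE anti-B7-1 fluorescence of CD8+ cells relative to row control; 100% = QL9-loaded vesicles with DMSO vehicle in the same plate row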). To be noted: 2C mouse CD8+ T cells, at 7 µM, stronger effect = lower value; double positive events: measured here: CD8+/vesicle+ event percentage.
The target of assay [6] is Integrin beta-1 (Homo sapiens) + Integrin alpha-4 (Homo sapiens) (UniProt P13612+P05556). Nature of the assay: inhibition of HUTS-21 binding to VLA-4, pilot screen, VLA-4 allosteric modulator project, U937 cells, HUTS-21 mAb, flow cytometry, validation set (AID 2674;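 active means inhibition above 50%, about 3 SD of the validation set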;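 further: antibody binding induced by the VLA-4 ligand LDV present at three times its Kd; 0% = LDV ligand with antibody and no compound and 100% = antibody without LDV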). To be noted: HUTS-21 LIBS mAb binding, at 6.7 µM, stronger effect = higher value, binding induced by LDV ligand.
Assay [7] is described as follows: superoxide lowering in aged yeast cells, pilot screen, validation compound set (AID 2706;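 active means superoxide response below 65% of plate, a cut near 3 SD across the whole screen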;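 further: yeast exposed to compound for one week at 30 degrees C before staining; 100% = mean of all compound wells on the same plate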). Conditions: S. cerevisiae aging, superoxide DHE fluorescence; at 10 µM, stronger effect = lower value.
The target in assay [8] is Beta-adrenergic receptor kinase 1 (Homo sapiens) (UniProt P25098). Nature of the assay: GRK2 binders displacing RNA aptamer, biochemical, validation, human GRK2, bead flow cytometry (AID 488806;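 active means aptamer binding inhibition above 30%, about 3 SD of noise from non-fluorescent compounds; inactive means inhibition at or below 30%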). Conditions: bead-bound GRK2, FAM-aptamer displacement, at 10 µM, stronger effect = higher value.
Assay [9] addresses Beta-2 adrenergic receptor (Homo sapiens) (UniProt P07550). Nature of the assay: beta2AR agonists driving receptor internalization, pilot screen, cell-based, FAP fluorogen, flow cytometry, validation set (AID 504459;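 active means percent response above 42, roughly 3 SD of non-fluorescent test compounds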;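 further: agonist-driven loss of surface beta2AR via internalization measured by FAP dye flow cytometry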). Conditions: Am2.2-beta2AR cells, FAP surface receptor flow cytometry; at 10 µM; stronger effect = higher value.
Assay [10] addresses AP-2 complex subunit beta (Homo sapiens) (UniProt P63010). Nature of the assay: inhibitors of arrestin peptide binding to AP2, pilot screen, biochemical, validation set, GST-AP2 beads, flow cytometry (AID 504541;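 active means inhibition above 54%, about 3 SD of non-fluorescent compounds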;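 further: AP2 carries R879A mutation and is captured from E. coli lysate; bead-bound FITC arrestin peptide fluorescence measuring arrestin peptide binding to AP2; 0% = DMSO wells and 100% = excess unlabeled arrestin peptide control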). Conditions: FITC arrestin peptide, at 10 µM, stronger effect = higher value, AP2 beta2 appendage fragment, R879A mutant.
The nature of assay [11]: yeast V-ATPase proton transport modulators, S. cerevisiae, pHLuorin, HTS validation (AID 504600; in the data active means response above about 15%;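 further: plate controls were DMSO for no effect and reference compound for full effect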). Conditions: S. cerevisiae pHLuorin cytosolic pH, at 10 µM, stronger effect = higher value.
Assay [12] deals with anti-desmoglein-3 scFv antibody binding to human DSG3. The assay is described as follows: inhibitors of anti-DSG3 scFv binding to DSG3, pilot screen, biochemical, validation compound set, bead-based, flow cytometry (AID 588368;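 active means binding below the plate cutoff, the plate median minus 3 SD, with a reading above zero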;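 further: signal is the median channel fluorescence of bead-bound GFP antibody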). Conditions: Protein G beads, DSG3-Fc, scFv-GFP binding, at 10 µM, stronger effect = lower value.
The nature of assay [13]: inhibitors of fungal efflux pumps CDR1, CDR2, MDR1, pilot screen, validation compound set, multiplex, phenotypic (AID 588506).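 Further: Nile Red retained in cells so higher fluorescence means more efflux inhibition; 0 = negative control wells and 1 = enniatin B 25 µM full block.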 To be noted: S. cerevisiae pump-expressing triplex, Nile Red efflux flow cytometry; at 10 µM; stronger effect = higher value; the pumps come from Candida albicans.
For assay [14], the target named is ATP-binding cassette sub-family B member 6 (Homo sapiens) (UniProt Q9NP58). Nature of the assay: ABCB6 transporter inhibitors, pilot screen, K562-ABCB6 cells, flow cytometry, validation set (AID 588550;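 active means inhibition above the screen-wide mean plus 3 SD, about 51%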;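 further: 0% = DMSO wells and 100% = benzethonium chloride 70 µM positive control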). Conditions: K562-ABCB6 porphyrin accumulation, 1 h, at 10 µM, stronger effect = higher value.
A short description of assay [15]: promoters of myeloid differentiation in arrested cells, primary screen, cell-based, GFP/MAC1 double positive, flow cytometry, validation set (AID 588685;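 active means differentiation response of at least 50%, scaled between solvent and reference control, from cells with both markers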;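 further: compound exposure lasts four days before antibody staining and flow analysis; 0% = DMSO wells and 100% = 5 µM fulvestrant positive control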). Conditions: ER-HoxA9 marrow cells, stronger effect = higher value, normalized: vehicle 0, fulvestrant 100.
Assay [16] can be described thus: modulators of MEP2-GFP levels in yeast, primary screen, S. cerevisiae, multiplex flow cytometry (AID 1867;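 active means GFP response, as percent of the DMSO control, above the screen-wide mean plus 3 SD, about 139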;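 further: median GFP channel fluorescence of barcode-gated MEP2-GFP cells measured by flow cytometry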). To be noted: S. cerevisiae MEP2-GFP strain, 3 h, at 10 µM, stronger effect = higher value, 100% means same as DMSO wells.

Sequence of Beta-2 adrenergic receptor (Homo sapiens) (P07550 whole entry, looked up): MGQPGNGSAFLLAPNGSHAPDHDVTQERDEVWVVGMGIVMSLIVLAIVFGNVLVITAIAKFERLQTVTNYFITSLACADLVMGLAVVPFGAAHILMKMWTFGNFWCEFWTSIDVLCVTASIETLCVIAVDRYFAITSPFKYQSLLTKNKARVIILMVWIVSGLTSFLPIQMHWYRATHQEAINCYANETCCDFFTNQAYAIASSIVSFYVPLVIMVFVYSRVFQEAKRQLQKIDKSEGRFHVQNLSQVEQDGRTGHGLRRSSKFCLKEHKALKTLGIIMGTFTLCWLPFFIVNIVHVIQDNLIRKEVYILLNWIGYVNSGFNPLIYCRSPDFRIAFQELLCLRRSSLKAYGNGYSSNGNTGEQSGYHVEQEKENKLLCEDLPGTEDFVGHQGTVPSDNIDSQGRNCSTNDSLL
Sequence of Beta-adrenergic receptor kinase 1 (Homo sapiens) (P25098 whole entry, looked up): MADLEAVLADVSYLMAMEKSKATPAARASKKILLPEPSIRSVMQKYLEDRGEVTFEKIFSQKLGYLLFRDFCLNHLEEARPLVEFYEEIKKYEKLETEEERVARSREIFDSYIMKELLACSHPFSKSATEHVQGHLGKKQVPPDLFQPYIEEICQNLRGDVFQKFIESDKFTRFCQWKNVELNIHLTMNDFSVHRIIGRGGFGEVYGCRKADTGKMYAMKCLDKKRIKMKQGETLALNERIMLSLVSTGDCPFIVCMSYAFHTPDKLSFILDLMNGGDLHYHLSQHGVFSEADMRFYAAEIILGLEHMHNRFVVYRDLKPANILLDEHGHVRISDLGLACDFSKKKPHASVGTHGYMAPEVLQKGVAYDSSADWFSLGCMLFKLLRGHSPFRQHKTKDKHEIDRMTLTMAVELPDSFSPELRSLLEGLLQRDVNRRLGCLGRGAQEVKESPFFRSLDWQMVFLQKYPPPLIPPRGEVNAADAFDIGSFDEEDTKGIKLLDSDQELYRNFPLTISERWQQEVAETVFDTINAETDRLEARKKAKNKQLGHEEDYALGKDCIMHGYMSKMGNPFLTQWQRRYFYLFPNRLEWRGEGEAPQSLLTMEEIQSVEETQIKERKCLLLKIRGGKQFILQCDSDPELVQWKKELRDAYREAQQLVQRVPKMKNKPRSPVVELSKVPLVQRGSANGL
Sequence of ATP-binding cassette sub-family B member 6 (Homo sapiens) (Q9NP58 whole entry, looked up): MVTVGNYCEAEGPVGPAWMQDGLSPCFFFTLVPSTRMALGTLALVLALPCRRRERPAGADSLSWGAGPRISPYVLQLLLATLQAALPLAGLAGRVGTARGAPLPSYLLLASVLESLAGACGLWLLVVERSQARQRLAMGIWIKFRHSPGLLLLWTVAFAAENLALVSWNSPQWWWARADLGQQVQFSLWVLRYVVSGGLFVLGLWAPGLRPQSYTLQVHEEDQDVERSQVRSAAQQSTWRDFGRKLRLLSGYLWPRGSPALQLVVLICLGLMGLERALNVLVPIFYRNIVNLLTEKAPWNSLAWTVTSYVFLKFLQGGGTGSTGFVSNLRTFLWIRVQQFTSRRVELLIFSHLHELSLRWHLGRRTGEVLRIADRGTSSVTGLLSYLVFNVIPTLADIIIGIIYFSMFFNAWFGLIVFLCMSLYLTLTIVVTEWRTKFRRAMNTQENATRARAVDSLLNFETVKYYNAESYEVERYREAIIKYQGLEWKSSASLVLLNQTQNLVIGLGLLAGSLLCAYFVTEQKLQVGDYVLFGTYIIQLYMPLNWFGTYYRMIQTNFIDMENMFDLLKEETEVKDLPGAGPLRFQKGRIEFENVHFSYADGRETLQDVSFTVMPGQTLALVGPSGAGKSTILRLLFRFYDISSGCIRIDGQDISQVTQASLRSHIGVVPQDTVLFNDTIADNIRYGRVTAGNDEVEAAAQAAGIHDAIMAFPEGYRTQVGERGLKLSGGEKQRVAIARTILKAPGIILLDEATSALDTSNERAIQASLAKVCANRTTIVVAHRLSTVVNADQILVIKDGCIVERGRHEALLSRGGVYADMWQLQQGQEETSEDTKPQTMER
Sequence of AP-2 complex subunit beta (Homo sapiens) (P63010 whole entry, looked up, the tested form may be a part, one chain of several): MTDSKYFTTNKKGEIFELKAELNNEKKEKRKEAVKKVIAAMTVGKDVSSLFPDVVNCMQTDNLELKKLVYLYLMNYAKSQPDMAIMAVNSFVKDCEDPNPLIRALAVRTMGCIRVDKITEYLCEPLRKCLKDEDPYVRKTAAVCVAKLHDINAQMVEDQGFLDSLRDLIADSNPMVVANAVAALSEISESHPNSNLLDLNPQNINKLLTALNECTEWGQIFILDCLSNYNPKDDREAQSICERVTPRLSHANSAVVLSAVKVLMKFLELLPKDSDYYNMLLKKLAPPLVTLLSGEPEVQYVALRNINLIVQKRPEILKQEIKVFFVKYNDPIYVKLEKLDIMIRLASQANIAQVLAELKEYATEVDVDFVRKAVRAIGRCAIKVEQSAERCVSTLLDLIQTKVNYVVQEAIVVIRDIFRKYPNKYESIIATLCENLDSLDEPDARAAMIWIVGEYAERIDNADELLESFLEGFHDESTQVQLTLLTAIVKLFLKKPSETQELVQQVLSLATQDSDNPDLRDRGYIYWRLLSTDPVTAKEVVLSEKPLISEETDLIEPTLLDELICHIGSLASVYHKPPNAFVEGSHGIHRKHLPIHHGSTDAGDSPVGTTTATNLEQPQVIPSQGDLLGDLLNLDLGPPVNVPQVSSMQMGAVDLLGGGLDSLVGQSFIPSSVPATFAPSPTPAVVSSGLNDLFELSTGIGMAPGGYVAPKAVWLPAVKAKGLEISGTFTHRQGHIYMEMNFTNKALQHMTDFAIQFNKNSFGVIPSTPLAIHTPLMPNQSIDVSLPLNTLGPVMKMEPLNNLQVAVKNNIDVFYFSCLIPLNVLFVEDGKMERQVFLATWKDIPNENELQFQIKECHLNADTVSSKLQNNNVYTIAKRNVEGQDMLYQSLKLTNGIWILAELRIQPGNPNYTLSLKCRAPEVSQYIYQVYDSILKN
Sequence of Integrin beta-1 (Homo sapiens) + Integrin alpha-4 (Homo sapiens) (P05556 whole entry, looked up): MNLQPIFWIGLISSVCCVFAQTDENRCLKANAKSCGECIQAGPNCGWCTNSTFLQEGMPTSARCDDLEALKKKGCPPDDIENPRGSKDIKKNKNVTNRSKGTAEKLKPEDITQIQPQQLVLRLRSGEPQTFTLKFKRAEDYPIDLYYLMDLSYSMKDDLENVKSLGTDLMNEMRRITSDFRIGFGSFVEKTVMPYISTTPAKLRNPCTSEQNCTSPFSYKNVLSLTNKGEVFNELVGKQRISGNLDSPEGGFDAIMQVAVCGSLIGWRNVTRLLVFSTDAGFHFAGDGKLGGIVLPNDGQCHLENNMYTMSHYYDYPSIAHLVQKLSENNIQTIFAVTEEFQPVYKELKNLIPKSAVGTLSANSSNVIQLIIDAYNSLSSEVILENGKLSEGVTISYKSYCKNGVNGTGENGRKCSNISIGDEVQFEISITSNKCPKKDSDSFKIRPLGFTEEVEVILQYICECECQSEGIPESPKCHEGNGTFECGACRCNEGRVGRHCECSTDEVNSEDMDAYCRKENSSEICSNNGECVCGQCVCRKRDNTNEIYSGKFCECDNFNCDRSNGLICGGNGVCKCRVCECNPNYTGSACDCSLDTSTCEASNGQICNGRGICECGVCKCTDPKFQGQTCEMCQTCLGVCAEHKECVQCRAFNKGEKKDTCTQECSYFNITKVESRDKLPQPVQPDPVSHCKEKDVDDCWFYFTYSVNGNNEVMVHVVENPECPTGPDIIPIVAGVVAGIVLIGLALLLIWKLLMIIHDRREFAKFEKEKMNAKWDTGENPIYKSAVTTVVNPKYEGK
Sequence of Integrin beta-1 (Homo sapiens) + Integrin alpha-4 (Homo sapiens) (P13612 whole entry, looked up): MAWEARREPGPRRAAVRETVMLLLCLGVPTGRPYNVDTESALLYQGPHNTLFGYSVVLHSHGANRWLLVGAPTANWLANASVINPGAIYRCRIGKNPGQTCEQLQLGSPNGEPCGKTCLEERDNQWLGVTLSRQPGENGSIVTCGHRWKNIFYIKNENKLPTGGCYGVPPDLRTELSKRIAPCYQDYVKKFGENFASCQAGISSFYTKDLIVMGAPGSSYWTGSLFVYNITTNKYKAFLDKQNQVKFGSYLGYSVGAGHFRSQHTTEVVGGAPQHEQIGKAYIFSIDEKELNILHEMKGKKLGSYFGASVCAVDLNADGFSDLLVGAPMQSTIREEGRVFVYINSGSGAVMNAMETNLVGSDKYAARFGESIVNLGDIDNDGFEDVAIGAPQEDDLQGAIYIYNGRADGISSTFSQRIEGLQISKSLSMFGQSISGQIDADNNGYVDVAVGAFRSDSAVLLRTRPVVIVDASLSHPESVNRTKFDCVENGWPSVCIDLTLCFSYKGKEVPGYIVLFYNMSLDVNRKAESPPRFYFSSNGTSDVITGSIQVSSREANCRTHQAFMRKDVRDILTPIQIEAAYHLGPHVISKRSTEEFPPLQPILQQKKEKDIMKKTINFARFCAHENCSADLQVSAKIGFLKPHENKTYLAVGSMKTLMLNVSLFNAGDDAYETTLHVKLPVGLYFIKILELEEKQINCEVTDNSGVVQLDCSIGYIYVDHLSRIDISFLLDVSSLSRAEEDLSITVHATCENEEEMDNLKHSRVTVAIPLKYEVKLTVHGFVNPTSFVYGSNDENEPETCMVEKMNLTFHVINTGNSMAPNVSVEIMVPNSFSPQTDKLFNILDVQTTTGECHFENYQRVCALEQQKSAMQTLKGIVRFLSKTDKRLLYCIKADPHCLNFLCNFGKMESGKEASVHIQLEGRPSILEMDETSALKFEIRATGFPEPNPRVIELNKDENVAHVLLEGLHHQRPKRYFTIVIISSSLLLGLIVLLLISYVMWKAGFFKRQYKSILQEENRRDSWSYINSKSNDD

Take `COc1cc(/C=C/C(=O)N2CCCC2)cc(OC)c1OC`: the percent of DMSO control GFP in [1] was 106% (inactive). In assay [2], the percent response of DMSO control is 107% (inactive). Moreover, in [3], the GFP response vs DMSO is 76.9% (inactive). Also, the GFP response, % of DMSO in assay [4] is 100% (inactive). For the same molecule, in [5], the double positive events stood at 61.5%. The vesicle binding response in assay [5] was 29.3% (inactive). In addition, the inhibition is 6.81% (inactive) in assay [6], -0.17% (inactive) in assay [10] and -1% (inactive) in assay [14]. The superoxide response (% of plate) in [7] is 95.8% (inactive). In addition, the aptamer binding inhibition in assay [8] was 5% (inactive). The figures for the response in assay [9] and in assay [11] were -5.19% (inactive) and 0.86% (inactive), respectively. Also, the binding (% of control) in assay [12] was 95.1% (inactive). Moreover, the efflux inhibition (fraction of control) in [13] is 0.02 (inactive). Also, in assay [15], the differentiation response is 12.9% (inactive).

In the case of `C[C@]12C=CC(=O)C=C1CCC1C3CC[C@](O)(C(=O)CO)[C@@]3(C)CC3OC312` (stereo not given in full), the percent of DMSO control GFP in assay [1] is 102% (inactive). Besides, the percent response of DMSO control in assay [2] is 95.8% (inactive). Besides, in assay [3], the GFP response vs DMSO is 85.4% (inactive). Further, the GFP response, % of DMSO in [4] is 101% (inactive). Further, the double positive events in [5] was 76.1%. In addition, in [5], the vesicle binding response was 298% (inactive). Further, the inhibition in assay [6] was 5.03% (inactive); in assay [10], -1.32% (inactive); in assay [14], 113% (active). Besides, in assay [7], the superoxide response (% of plate) was 87.7% (inactive). Moreover, the aptamer binding inhibition in assay [8] was 2% (inactive). Besides, the response is 2.49% (inactive) in [9] and -0.61% (inactive) in assay [11]. The binding (% of control) in [12] was 102% (inactive). For the same molecule, in assay [13], the efflux inhibition (fraction of control) was 0.22 (inactive). In assay [15], the differentiation response was -13.6% (inactive).

In the case of `Cc1oc2ccc(OC(=O)c3cccs3)cc2c1C(=O)OC(C)C`, in assay [1], the percent of DMSO control GFP is 91.2% (inactive). Moreover, the percent response of DMSO control in [2] was 92.5% (inactive). Also, the GFP response vs DMSO in [3] is 115% (inactive). The GFP response, % of DMSO in assay [4] was 94.9% (inactive). This molecule also registered a double positive events in [5] of 64.6%. The vesicle binding response in assay [5] is 205% (inactive). The inhibition was -4.52% (inactive) in assay [6], -7.21% (inactive) in [10] and 2% (inactive) in [14]. Besides, the superoxide response (% of plate) in assay [7] is 96% (inactive). Moreover, in [8], the aptamer binding inhibition is 1% (inactive). Further, the results for the response in [9] and in assay [11] were -19.3% (inactive) and -4.85% (inactive), respectively. In addition, the binding (% of control) in assay [12] is 105% (inactive). For the same molecule, the efflux inhibition (fraction of control) in [13] was -0.09 (inactive). The differentiation response in [15] is -4.99% (inactive).

Consider `C=CCc1cc(Cl)ccc1OCCOCCN(C)C`, for which the percent of DMSO control GFP in assay [1] is 103% (inactive). Besides, the percent response of DMSO control in [2] was 108% (inactive). The GFP response vs DMSO in assay [3] is 75.2% (inactive). For the same molecule, the GFP response, % of DMSO in assay [4] is 88.5% (inactive). Besides, in [5], the double positive events is 60%. For the same molecule, the vesicle binding response in [5] is 144% (inactive). For the same molecule, the values for the inhibition in assay [6], in assay [10] and in assay [14] were -4.52% (inactive), -5.37% (inactive) and 1% (inactive), respectively. Besides, the superoxide response (% of plate) in assay [7] was 98.8% (inactive). The aptamer binding inhibition in assay [8] is 4% (inactive). Besides, the response in assay [9] was 3.31% (inactive); in assay [11], -5.95% (inactive). Moreover, the binding (% of control) in [12] is 102% (inactive). In addition, the efflux inhibition (fraction of control) in assay [13] is -0.17 (inactive). Further, in [15], the differentiation response is 16.8% (inactive).

In the case of `O=C1NCC2=C1C(c1ccccc1)Nc1ccccc1N2` (stereo not given), the percent of DMSO control GFP in [1] was 94.6% (inactive). Further, the GFP response vs DMSO in assay [16] is 112% (inactive); in assay [3], 75.9% (inactive). The percent response of DMSO control in assay [2] was 102% (inactive). Also, in assay [5], the double positive events amounted to 65.6%. Besides, in assay [5], the vesicle binding response was 205% (inactive). Also, the inhibition was 9.37% (inactive) in [6], 1.06% (inactive) in [10] and 7% (inactive) in [14]. In assay [7], the superoxide response (% of plate) is 100% (inactive). In assay [8], the aptamer binding inhibition was 1% (inactive). The results for the response in assay [9] and in [11] were -9.09% (inactive) and -0.53% (inactive), respectively. In assay [12], the binding (% of control) is 102% (inactive). The efflux inhibition (fraction of control) in assay [13] is 0.16 (inactive). The differentiation response in assay [15] was -4.09% (inactive).
